The values below come from PMC7862700, “An all-to-all approach to the identification of sequence-specific readers for epigenetic DNA modifications on cytosine”.

What all share (test): DAPPL (digital affinity profiling via proximity ligation, sequencing); 10 mM Tris-HCl pH 7.5, 50 mM NaCl, 1 mM DTT, 4% glycerol, room temperature, 30 min; GST-TFs on glutathione beads, 16-mer random dsDNA library, 0.1% formaldehyde crosslink after washing; high values mean tight binding
One assay concerns the target T1, FEV (Homo sapiens, UniProt Q99581 1-238).
T1 sequence: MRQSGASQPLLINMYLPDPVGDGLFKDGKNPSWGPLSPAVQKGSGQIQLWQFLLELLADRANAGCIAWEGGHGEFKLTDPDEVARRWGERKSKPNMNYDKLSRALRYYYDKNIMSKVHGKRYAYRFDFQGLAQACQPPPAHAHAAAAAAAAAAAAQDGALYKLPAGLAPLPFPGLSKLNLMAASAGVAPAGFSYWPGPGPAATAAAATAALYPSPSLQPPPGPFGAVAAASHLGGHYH
The following applies: protein: recombinant; tags: N-terminal GST; dsDNA, one strand shown. The procedure, abridged: (§1)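 Human transcription factors carrying a GST fusion were produced in yeast, bound to glutathione beads, tagged with DNA barcodes and pooled together with a tag-only sample. Each pool was held with 200 nmole of a random double-stranded 16-mer DNA library in Tris/NaCl/DTT/glycerol buffer for 30 min at room temperature, then washed, crosslinked in 0.1% formaldehyde, proximity-ligated with BsaI/T4 ligase (1 h, 37 °C), PCR-amplified and sequenced on an Illumina NextSeq500. Binding signal is the read frequency of each hexamer for a given factor divided by its frequency in the tag-only sample.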

The next assay has as its target ETV5 (Homo sapiens, UniProt P41161 1-510). The following applies: protein: recombinant; tags: N-terminal GST; dsDNA, one strand shown. The procedure, abridged: as §1
A further assay addresses HSF1 (Homo sapiens, UniProt Q00613 1-529). The following applies: protein: recombinant; tags: N-terminal GST; chain copies: 3; dsDNA, one strand shown. The procedure, abridged:
as §1

For the next assay, the target named is T2, SPIC (Homo sapiens, UniProt Q8N5J4 1-248).
T2 sequence: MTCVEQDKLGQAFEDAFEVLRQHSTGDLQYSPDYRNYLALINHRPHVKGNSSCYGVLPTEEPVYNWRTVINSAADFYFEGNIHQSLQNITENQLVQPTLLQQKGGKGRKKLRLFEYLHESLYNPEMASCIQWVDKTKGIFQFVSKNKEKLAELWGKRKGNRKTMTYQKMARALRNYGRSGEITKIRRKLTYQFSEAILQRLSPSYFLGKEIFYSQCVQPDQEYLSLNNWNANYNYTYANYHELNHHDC
Particulars: protein: recombinant; tags: N-terminal GST; dsDNA, one strand shown. The procedure, abridged: as §1

The target of another assay is ELF4 (Homo sapiens, UniProt Q99607 1-663). The following applies: protein: recombinant; tags: N-terminal GST; dsDNA, one strand shown. The procedure, abridged: as §1
ELF4, sequence (Q99607 whole entry): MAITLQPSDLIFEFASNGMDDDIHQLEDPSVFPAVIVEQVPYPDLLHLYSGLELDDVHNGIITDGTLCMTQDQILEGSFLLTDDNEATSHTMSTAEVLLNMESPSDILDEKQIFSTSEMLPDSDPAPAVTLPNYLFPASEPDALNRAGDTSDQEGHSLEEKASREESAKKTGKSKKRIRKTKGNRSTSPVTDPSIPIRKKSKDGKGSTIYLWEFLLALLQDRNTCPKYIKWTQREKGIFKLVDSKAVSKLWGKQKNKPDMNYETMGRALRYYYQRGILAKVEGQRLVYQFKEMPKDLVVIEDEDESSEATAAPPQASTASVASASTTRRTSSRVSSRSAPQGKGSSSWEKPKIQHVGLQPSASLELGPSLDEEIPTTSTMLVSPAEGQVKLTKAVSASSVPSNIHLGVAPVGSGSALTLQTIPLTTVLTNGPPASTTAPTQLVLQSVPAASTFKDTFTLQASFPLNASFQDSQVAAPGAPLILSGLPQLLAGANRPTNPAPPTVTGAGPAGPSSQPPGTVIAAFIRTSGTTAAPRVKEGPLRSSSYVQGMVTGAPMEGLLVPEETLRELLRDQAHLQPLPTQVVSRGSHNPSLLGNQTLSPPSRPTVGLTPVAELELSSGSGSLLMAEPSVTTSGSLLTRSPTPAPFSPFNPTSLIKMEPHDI
The next assay concerns the target T3, ELK4 (Homo sapiens, UniProt P28324-2 1-405).
T3 sequence: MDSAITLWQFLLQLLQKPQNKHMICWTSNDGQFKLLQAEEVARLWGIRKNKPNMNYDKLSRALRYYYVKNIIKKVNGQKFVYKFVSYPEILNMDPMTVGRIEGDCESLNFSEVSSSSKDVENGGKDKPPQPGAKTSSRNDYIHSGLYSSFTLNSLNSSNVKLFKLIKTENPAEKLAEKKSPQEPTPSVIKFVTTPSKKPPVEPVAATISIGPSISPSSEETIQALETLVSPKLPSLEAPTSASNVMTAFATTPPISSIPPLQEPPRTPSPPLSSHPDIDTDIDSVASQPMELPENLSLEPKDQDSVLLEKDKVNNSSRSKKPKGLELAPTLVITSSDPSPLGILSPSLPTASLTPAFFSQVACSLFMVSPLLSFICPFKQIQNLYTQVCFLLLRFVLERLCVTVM
Particulars: protein: recombinant; tags: N-terminal GST; dsDNA, one strand shown. The procedure, abridged: as §1

The target in a further assay is T4, ETV2 (Homo sapiens, UniProt O00321 1-342).
T4 sequence: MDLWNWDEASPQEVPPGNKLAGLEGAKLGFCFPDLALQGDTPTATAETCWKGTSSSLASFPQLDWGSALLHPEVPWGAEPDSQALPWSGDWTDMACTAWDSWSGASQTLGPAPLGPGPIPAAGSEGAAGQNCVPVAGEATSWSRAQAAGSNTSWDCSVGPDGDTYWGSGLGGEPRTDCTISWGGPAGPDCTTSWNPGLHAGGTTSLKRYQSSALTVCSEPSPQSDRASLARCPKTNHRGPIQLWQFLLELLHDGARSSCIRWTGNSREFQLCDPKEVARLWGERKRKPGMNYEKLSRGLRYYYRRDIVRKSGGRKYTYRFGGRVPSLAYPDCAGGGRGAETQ
Particulars: protein: recombinant; tags: N-terminal GST; dsDNA, one strand shown. The method in brief: as §1

For another assay, the target named is T5, ELF3 (Homo sapiens, UniProt P78545 1-371).
T5 sequence: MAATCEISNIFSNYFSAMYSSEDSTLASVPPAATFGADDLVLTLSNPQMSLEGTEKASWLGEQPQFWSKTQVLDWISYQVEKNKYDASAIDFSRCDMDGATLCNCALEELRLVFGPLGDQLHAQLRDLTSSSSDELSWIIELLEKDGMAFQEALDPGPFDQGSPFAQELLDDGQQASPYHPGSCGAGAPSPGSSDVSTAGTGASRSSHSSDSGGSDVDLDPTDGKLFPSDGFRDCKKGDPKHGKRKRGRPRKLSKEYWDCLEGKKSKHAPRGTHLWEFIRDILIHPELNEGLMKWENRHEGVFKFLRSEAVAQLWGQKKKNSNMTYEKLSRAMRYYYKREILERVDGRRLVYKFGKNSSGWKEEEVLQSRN
The following applies: protein: recombinant; tags: N-terminal GST; dsDNA, one strand shown. The procedure, abridged:
as §1

Another assay addresses CRX (Homo sapiens, UniProt O43186 1-299). The following applies: protein: recombinant; tags: N-terminal GST; dsDNA, one strand shown. The method in brief:
as §1

The target of another assay is ETV1 (Homo sapiens, UniProt P50549 1-477). Particulars: protein: recombinant; tags: N-terminal GST; dsDNA, one strand shown. The method in brief: as §1
ETV1, sequence (P50549 whole entry): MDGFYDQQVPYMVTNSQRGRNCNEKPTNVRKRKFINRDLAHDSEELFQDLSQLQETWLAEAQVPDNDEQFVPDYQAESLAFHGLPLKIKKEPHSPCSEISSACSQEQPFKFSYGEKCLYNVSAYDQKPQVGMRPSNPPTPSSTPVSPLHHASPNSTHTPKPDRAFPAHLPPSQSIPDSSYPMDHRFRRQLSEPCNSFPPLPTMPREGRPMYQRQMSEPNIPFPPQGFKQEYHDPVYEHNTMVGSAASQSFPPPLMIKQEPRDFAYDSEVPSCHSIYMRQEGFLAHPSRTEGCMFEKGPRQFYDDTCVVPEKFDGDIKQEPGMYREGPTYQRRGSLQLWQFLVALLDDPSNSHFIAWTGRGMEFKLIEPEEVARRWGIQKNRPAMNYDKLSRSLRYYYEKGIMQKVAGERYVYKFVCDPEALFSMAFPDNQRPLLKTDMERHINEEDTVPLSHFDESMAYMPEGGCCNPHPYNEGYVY
For the next assay, the target named is T6, ERF (Homo sapiens, UniProt P50548 1-548).
T6 sequence: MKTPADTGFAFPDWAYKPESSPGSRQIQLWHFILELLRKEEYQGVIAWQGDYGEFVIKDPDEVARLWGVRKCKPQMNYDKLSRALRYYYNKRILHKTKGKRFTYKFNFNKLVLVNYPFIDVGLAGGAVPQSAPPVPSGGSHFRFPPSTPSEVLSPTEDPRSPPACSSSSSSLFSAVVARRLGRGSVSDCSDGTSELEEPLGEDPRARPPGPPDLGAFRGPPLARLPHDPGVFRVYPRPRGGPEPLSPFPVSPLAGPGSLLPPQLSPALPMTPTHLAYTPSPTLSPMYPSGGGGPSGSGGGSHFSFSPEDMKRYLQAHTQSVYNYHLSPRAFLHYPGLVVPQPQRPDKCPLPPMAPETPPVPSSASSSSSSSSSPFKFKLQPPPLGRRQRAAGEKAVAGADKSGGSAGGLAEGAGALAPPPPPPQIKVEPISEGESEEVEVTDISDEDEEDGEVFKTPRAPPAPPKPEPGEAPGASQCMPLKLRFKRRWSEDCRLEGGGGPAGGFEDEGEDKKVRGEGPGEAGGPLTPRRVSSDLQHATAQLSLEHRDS
The following applies: protein: recombinant; tags: N-terminal GST; dsDNA, one strand shown. The procedure, abridged: as §1

In another assay the target is T7, ETV3L (Homo sapiens, UniProt Q6ZN32 1-361).
T7 sequence: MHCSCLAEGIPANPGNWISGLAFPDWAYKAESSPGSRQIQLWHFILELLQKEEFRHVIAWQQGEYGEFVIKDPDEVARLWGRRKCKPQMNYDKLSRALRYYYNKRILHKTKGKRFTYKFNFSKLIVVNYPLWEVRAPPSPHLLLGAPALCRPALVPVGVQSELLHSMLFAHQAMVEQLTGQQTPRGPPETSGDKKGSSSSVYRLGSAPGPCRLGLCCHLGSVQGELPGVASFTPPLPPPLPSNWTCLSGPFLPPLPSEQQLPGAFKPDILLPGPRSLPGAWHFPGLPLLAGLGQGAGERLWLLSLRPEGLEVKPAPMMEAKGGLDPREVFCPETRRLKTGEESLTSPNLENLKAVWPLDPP
The following applies: protein: recombinant; tags: N-terminal GST; dsDNA, one strand shown. The method in brief:
as §1

The next assay concerns the target T8, ETS2 (Homo sapiens, UniProt P15036 1-469).
T8 sequence: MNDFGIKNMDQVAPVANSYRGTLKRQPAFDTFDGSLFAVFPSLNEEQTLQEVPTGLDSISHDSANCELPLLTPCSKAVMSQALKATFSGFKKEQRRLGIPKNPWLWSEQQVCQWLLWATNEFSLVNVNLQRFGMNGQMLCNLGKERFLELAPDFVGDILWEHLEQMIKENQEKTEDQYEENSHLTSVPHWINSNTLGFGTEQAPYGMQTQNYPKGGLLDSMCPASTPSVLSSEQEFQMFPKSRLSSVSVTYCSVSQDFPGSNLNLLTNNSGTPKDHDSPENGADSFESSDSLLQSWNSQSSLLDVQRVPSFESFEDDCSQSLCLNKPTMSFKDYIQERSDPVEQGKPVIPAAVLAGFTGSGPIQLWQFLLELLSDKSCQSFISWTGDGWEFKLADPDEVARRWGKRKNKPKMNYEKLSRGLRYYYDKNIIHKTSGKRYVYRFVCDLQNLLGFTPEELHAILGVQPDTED
Particulars: protein: recombinant; tags: N-terminal GST; dsDNA, one strand shown. The procedure, abridged:
as §1

The target of the next assay is T9, SPDEF (Homo sapiens, UniProt O95238 1-335).
T9 sequence: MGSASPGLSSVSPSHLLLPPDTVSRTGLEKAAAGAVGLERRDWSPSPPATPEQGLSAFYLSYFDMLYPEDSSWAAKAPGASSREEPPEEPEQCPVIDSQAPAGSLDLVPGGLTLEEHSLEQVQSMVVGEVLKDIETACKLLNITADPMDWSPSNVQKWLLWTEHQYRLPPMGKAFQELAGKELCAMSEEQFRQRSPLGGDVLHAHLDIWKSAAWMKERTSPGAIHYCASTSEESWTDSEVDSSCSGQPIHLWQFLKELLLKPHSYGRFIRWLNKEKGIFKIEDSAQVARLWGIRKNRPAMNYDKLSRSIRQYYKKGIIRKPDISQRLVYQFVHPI
The following applies: protein: recombinant; tags: N-terminal GST; dsDNA, one strand shown. The method in brief: as §1

In the next assay the target is T10, ETV7 (Homo sapiens, UniProt Q9Y603 1-341).
T10 sequence: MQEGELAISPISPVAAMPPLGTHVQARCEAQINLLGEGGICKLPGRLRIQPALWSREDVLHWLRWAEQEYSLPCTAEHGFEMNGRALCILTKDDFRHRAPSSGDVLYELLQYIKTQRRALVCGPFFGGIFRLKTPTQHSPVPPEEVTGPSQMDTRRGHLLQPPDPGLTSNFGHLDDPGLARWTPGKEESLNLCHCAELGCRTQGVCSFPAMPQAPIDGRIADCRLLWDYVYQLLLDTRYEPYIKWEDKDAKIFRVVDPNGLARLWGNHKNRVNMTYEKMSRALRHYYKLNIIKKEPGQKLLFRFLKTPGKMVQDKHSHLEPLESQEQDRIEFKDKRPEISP
Particulars: protein: recombinant; tags: N-terminal GST; dsDNA, one strand shown. The procedure, abridged:
as §1

The target in a further assay is T11, ELF5 (Homo sapiens, UniProt Q9UKW6-2 1-255).
T11 sequence: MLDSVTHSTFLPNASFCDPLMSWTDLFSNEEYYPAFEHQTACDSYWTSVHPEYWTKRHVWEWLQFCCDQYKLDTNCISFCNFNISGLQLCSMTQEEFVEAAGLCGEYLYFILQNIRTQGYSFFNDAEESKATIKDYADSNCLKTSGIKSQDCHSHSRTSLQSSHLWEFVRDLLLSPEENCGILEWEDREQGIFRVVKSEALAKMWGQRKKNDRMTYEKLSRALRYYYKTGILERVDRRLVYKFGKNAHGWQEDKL
The following applies: protein: recombinant; tags: N-terminal GST; dsDNA, one strand shown. The procedure, abridged: as §1

Another assay deals with T12, ETV3 (Homo sapiens, UniProt P41162-2 1-143).
T12 sequence: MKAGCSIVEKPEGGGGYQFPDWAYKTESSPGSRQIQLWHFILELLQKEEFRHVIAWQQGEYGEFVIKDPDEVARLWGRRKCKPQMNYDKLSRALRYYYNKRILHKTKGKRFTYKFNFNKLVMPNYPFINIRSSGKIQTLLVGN
Particulars: protein: recombinant; tags: N-terminal GST; dsDNA, one strand shown. The method in brief: as §1

The target in a further assay is ETV6 (Homo sapiens, UniProt P41212 1-452). Particulars: protein: recombinant; tags: N-terminal GST; dsDNA, one strand shown. The procedure, abridged:
as §1

CRX, sequence (O43186 whole entry): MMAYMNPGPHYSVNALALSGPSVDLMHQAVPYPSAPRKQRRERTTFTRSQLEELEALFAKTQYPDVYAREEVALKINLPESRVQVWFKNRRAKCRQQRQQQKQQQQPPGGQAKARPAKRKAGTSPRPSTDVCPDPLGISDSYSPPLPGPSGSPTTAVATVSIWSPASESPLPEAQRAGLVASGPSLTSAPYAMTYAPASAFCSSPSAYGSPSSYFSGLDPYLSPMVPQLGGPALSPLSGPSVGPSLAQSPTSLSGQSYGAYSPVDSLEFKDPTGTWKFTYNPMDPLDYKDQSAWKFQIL
ETV6, sequence (P41212 whole entry): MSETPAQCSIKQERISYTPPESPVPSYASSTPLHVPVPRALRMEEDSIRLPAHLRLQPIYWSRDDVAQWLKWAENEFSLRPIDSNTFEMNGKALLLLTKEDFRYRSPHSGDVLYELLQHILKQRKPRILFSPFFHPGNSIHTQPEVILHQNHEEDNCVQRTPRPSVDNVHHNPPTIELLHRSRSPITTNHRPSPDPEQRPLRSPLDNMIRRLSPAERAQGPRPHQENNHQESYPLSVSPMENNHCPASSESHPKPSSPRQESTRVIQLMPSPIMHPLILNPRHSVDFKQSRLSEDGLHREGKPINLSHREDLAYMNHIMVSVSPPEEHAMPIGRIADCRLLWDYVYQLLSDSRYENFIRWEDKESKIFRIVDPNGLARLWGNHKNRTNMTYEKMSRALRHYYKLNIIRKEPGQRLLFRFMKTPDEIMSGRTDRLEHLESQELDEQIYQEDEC
HSF1, sequence (Q00613 whole entry): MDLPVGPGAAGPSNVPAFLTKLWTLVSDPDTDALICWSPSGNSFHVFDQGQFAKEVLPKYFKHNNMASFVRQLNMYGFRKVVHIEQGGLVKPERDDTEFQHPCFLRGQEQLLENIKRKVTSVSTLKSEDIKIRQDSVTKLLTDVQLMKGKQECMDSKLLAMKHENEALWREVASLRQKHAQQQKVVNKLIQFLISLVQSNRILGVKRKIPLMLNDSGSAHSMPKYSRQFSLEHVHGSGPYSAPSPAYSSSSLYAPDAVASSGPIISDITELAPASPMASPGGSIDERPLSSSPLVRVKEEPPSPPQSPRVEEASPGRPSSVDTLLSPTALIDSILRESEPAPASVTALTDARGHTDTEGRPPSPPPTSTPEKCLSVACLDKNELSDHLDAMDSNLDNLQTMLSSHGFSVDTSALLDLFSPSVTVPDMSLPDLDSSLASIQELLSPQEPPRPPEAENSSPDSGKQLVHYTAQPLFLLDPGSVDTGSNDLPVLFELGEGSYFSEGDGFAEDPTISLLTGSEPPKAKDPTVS
ETV5, sequence (P41161 whole entry): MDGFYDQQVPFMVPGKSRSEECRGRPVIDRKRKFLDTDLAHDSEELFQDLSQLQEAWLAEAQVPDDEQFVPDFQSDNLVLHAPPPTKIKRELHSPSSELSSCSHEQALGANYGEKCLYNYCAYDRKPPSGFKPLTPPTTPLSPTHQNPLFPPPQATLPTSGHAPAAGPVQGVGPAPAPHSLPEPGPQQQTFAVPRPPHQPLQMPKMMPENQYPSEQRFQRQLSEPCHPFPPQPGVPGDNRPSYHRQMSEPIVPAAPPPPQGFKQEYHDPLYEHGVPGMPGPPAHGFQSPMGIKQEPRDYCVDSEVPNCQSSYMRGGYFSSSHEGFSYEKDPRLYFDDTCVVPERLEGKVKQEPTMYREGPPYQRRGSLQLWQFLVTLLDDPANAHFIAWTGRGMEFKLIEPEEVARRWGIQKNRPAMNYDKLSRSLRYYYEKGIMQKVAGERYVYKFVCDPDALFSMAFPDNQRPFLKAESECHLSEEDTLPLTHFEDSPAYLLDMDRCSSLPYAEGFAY

In the case of ATATAG, the binding signal with FEV is 1.1 fold enrichment (6-mer frequency, TF over GST control); in the assay with ETV5 it was 1.24 fold enrichment (6-mer frequency, TF over GST control); with HSF1 it was 1.19 fold enrichment (6-mer frequency, TF over GST control); with SPIC it was 1.2 fold enrichment (6-mer frequency, TF over GST control); in the assay with ELF4 it was 1.09 fold enrichment (6-mer frequency, TF over GST control); in the assay with ELK4, 1.19 fold enrichment (6-mer frequency, TF over GST control). In addition, the binding signal with ETV2 was 1.07 fold enrichment (6-mer frequency, TF over GST control); with ELF3 it was 1.28 fold enrichment (6-mer frequency, TF over GST control); with CRX, 1.26 fold enrichment (6-mer frequency, TF over GST control); with ETV1, 1.17 fold enrichment (6-mer frequency, TF over GST control); with ERF it was 1.12 fold enrichment (6-mer frequency, TF over GST control); with ETV3L, 1.11 fold enrichment (6-mer frequency, TF over GST control). Moreover, the binding signal in the assay with ETS2 is 1.11 fold enrichment (6-mer frequency, TF over GST control); with SPDEF it was 1.14 fold enrichment (6-mer frequency, TF over GST control); in the assay with ETV7 it was 1.24 fold enrichment (6-mer frequency, TF over GST control); with ELF5, 1.13 fold enrichment (6-mer frequency, TF over GST control); in the assay with ETV3, 1.19 fold enrichment (6-mer frequency, TF over GST control); with ETV6, 1.17 fold enrichment (6-mer frequency, TF over GST control).
